Experimental findings from PubChem BioAssay AID376 (PDSP, 2006) are described below.

In all, about 2,000 compounds went through this assay and about 250 (12%) were called active. What follows is part of a selection rich in actives, with near analogues and random picks from the rest. Unmarked numbers belong to inactive results. No stated cut-off is given here; in the data, active means hERG blockade below about -20% or above about 20%; inactive means in between.

Voltage-gated inwardly rectifying potassium channel KCNH2 (Homo sapiens), sequence (Q12809 whole entry, looked up): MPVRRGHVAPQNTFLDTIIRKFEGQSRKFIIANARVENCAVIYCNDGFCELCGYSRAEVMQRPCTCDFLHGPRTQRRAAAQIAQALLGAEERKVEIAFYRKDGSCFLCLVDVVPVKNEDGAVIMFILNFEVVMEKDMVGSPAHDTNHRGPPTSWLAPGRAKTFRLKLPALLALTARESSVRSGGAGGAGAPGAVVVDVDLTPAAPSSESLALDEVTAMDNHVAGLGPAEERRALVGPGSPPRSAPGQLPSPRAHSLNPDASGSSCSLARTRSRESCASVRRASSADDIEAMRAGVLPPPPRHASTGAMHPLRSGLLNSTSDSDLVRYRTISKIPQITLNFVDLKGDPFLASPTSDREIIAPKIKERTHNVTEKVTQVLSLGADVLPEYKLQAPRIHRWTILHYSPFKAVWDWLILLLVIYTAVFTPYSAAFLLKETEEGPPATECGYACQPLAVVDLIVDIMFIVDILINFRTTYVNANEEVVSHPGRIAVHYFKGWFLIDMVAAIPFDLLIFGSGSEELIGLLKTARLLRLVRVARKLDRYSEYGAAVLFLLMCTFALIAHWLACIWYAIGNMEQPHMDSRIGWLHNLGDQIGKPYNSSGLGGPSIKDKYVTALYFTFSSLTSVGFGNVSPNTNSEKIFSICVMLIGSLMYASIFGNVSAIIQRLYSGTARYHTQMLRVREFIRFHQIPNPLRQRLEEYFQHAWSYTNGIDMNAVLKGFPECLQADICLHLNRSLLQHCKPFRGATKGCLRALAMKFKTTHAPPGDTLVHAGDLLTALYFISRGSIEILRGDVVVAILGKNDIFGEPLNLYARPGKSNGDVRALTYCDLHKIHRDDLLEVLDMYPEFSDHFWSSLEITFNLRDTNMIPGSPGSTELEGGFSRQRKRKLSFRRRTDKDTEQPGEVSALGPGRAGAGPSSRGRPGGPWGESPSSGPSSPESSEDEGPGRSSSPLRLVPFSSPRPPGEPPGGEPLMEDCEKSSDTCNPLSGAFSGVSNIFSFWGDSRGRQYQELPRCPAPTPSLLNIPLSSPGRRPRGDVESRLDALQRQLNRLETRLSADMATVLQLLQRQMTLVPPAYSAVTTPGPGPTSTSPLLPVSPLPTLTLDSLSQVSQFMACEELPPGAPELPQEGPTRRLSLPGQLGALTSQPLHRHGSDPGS

The experiment concerns the target Voltage-gated inwardly rectifying potassium channel KCNH2 (Homo sapiens) (UniProt Q12809). The experiment is described as follows: modulators of KCNH2 ion channel function, cellular (AID 376).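 Further: 0% = buffer alone and 100% = reference blocker.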 Particulars: hERG-expressing cells, channel activity single-concentration screen; concentration not given here.
On to `O=C(c1cc(Br)ccc1O)c1cc(Br)ccc1O`, for which the hERG blockade is -0.498%.
As to `O=C(O)C(Cc1c[nH]c2ccccc12)N1C(=O)c2ccccc2C1=O` (configuration not stated), the hERG blockade was -13.6%.
In the case of `c1ccc2c(c1)-c1nc3ccccc3cc1C2N1CCOCC1` (configuration not stated), the hERG blockade is -9.86%.
To `Nc1nc(Cc2ccccc2)nc(Cc2ccccc2)c1-c1ccccc1` belongs 29% (active); to `OC(CCN1CCCCC1)(c1ccccc1)c1ccccc1`, 11.6%.
Turning to `COC(=O)CCC(C)C1CCC2C3CCC4CC(O)CCC4(C)C3CCC12C` (configuration not stated), the hERG blockade is 3.2%.
Consider `NS(=O)(=O)c1ccc(N=Nc2ccc[nH]c2=O)cc1`, for which the hERG blockade was 16%.
To `CC(C)(CCC(C)(C)c1ccccc1)c1ccccc1` belongs 1.92%; to `OC1CC2CCC(C1)N2CCCN1c2ccccc2Sc2ccc(Cl)cc21` (configuration not stated), 89.8% (active).
For `O=C(O)C1CC=CCC1C(=O)Nc1cccc(O)c1` (configuration not stated), the hERG blockade is 7.36%.
In the case of `Nc1ccc(-c2ccc(Nc3cc(S(=O)(=O)O)c(N)c4c3C(=O)c3ccccc3C4=O)cc2)c(S(=O)(=O)O)c1`, the hERG blockade is 14.3%.
To `Nc1ccc(S(=O)(=O)NCCS(=O)(=O)O)cc1` belongs -20.3% (active).
Regarding `Cc1ccc2ccccc2c1CSc1nc(N)nc2c1ncn2CC(C)C`, the hERG blockade is 13.9%.
The same measure for `O=C1C=C(Nc2nc(C(=O)O)cc(=O)[nH]2)c2ccccc2C1=O`: 2.16%; for `O=C(O)c1nn(-c2ccc(Cl)cc2)c2c1C(=O)c1ccccc1C2=O`: 26% (active).
`FC(F)(F)c1nc(SCc2ccc(Cl)cc2)n[nH]1`: the hERG blockade was 4.58%.
Regarding `OC(c1cc(-c2ccc(Cl)cc2)nc2ccccc12)C1CCCCN1` (configuration not stated), the hERG blockade was 74.7% (active).
With `CCC12CCCN3CCc4c(n(c5ccccc45)C(=O)C1)C32` (configuration not stated), the hERG blockade is 37.7% (active).
For the molecule `CC1=NN(c2ccccc2)C(=O)C1N=Nc1ccc(S(N)(=O)=O)cc1` (configuration not stated), the hERG blockade is 14.6%.
In the case of `Oc1c(Br)cc(Br)cc1CN(Cc1cc(Br)cc(Br)c1O)C1CCCCC1`, the hERG blockade was -7.44%.
With `c1ccc2c(c1)-c1ccccc1C2N1CC2CCC(CC2)C1`, the hERG blockade is -7.32%.
As for `O=C1Nc2ccccc2C1=Nc1ccc(S(=O)(=O)Nc2nccs2)cc1`, the hERG blockade was -2.12%.
On to `CC(=N[N-]C(=[SH+])SCc1ccccc1)c1ccccn1.[Cl][Cu]`, for which the hERG blockade is 3.22%.
Take `N=C(N)SCCSC(=N)N`: the hERG blockade was 9.63%.
As to `CC1CCC2(C(=O)O)CCC3(C)C(=CCC4C5(C)CC(O)C(O)C(C)(CO)C5C(O)CC43C)C2C1C` (configuration not stated), the hERG blockade was 17.2%.
Take `CC1NCCC(CC(=O)O)C1CC(=O)O` (configuration not stated): the hERG blockade is -10.6%.
To `NS(=O)(=O)c1ccc(N=Nc2c[nH]c(=O)c(O)c2)cc1` belongs 14%; to `CN1CCCC1c1cccnc1.O=C(O)c1ccccc1O.O=C([OH2+])c1ccccc1O.O=C([OH2+])c1ccccc1O.O=C([OH2+])c1ccccc1O.[Cu+2]` (configuration not stated), 26% (active); to `CCC1(O)C(=O)OCc2c1cc1n(c2=O)Cc2cc3c(CN(C)C)c(O)ccc3nc2-1` (configuration not stated), 21.4% (active).
In the case of `CC(C)CC(N)C(=O)O` (configuration not stated), the hERG blockade is 6.02%.
The same measure for `Clc1ccc(Cl)c(Nc2ccnc(SCc3ccccc3)n2)c1`: -4.72%.
`Cn1c(=O)c2c(nc(Cc3ccccc3)n2CC(=O)O)n(C)c1=O`: the hERG blockade is 11.6%.
Regarding `C=C(Br)CN(C)CC(=C)Br`, the hERG blockade was -27.2% (active).
Regarding `CCCn1cnc2c(SCC(=O)O)nc(N)nc21`, the hERG blockade is 4.79%.
In the case of `NS(=O)(=O)c1ccc(NC(=O)Nc2cccc3ccccc23)cc1`, the hERG blockade is 0.23%.
Take `O=C(O)C(C1NCCS1)N1Cc2ccccc2C1` (configuration not stated): the hERG blockade is -7.98%.
With `CC(=N[O-])C(C)=N[O-].CC(=N[O-])C(C)=N[O-].C[CH-]C(C)O.[Co].c1ccncc1`, the hERG blockade is -3.56%.
`Cc1cc(=O)oc2cc(O)c(CN(C)CC(=O)O)cc12`: the hERG blockade was 0.517%.
The same measure for `Cc1c[n+](=O)c2ccccc2n1[O-]`: -5%; for `O=C(O)C(Cc1c[nH]c2ccccc12)C(=O)NO` (configuration not stated): -0.439%.
As to `Nc1nc(-c2cc(-c3cccc4ccccc34)nc(N)n2)cc(-c2cccc3ccccc23)n1`, the hERG blockade was 3.59%.
On to `CC(=O)CC(=O)Nc1ccc2ccccc2c1`, for which the hERG blockade was 2.34%.
To `O=C(O)CSc1ncccc1[N+](=O)[O-]` belongs -20.2% (active).
In the case of `CC12CCC3c4ccc(O)cc4CCC3C1CCC2OC(=O)CCC1CCCC1` (configuration not stated), the hERG blockade was 6.8%.
Regarding `CC1CCC2C(C)C3C(CC4C5CC=C6CC(O)CCC6(C)C5CC(O)C43C)N2C1` (configuration not stated), the hERG blockade is -3.2%.
For `Nc1c(S(=O)(=O)O)cc(S(=O)(=O)O)c2ccc(N=Nc3ccccc3)c(O)c12`, the hERG blockade was 11.9%.
Consider `O=C(O)c1ccc(NC(c2ccccc2)c2ccc3cccnc3c2O)cc1` (configuration not stated), for which the hERG blockade is -7.8%.
Regarding `CC1CC2C3CCC4=CC(=O)C=CC4(C)C3(Cl)C(Cl)CC2(C)C1(O)C(=O)COP(=O)(O)O` (configuration not stated), the hERG blockade was 10.3%.
With `CCC1CCC2C3CC=C4CC(OC(C)=O)C(N)CC4(C)C3CCC12C` (configuration not stated), the hERG blockade was 63.9% (active).
Regarding `COc1ccc(CSC2=C(C#N)C(=O)NC3(CCCCC3)S2)cc1`, the hERG blockade was -27.9% (active).
In the case of `O=C(O)CCc1nc(-c2ccccc2-n2cccc2)no1`, the hERG blockade is 5.65%.
The same measure for `COc1ccc2c(Cl)cc(NC(=S)Nc3ccccc3)nc2c1`: -8.81%; for `CC(C)(C)COS(=O)OCC(C)(C)C`: -13.1%; for `Nc1nc(SCc2ccccc2)c2ncn(Cc3ccccc3)c2n1`: -3.09%.
To `NS(=O)(=O)c1ccc(N=Nc2ccc(O)c(C(=O)O)c2)cc1` belongs -6.41%; to `Cc1cc(CN2CCCCC2)c(O)c(CN2CCCCC2)c1`, 8.76%.
Regarding `c1ccc2c[n+](CCCC[n+]3ccc4ccccc4c3)ccc2c1`, the hERG blockade is 22% (active).
In the case of `CC12CCC3c4ccc(OCC(=O)O)cc4CCC3C1CCC2=O` (configuration not stated), the hERG blockade is -7.52%.
Turning to `NN=C1CC(=O)NC(=O)N1`, the hERG blockade is -9.37%.
Turning to `Cc1ccnc(NS(=O)(=O)c2ccc(N=[N+]=[N-])cc2)n1`, the hERG blockade is 8.12%.
As for `O=C1Oc2ccccc2C(=O)C1=CN1C(=O)NC(=Cc2ccccc2O)C1=O`, the hERG blockade is 10.5%.
On to `CN1CCCCC1CCN1c2ccccc2Sc2ccc(S(C)=O)cc21` (configuration not stated), for which the hERG blockade was 16.5%.
In the case of `NC(Cc1ccccc1)C(=O)O` (configuration not stated), the hERG blockade was 16.4%.
For the molecule `CC(CC(N)C(=O)O)C(=O)O` (configuration not stated), the hERG blockade is 1.62%.
Consider `O=c1c2ccccc2sc2c(CO)ccc(NCCN3CCCCC3)c12`, for which the hERG blockade is 46% (active).
Consider `O=C(Nc1c[nH]c(=O)[nH]c1=O)Oc1ccccc1`, for which the hERG blockade is -11%.
`O=C(O)C1C2C=CC(O2)C1C(=O)NCc1ccncc1` (configuration not stated): the hERG blockade was -11%.
To `CC(C)Cn1cnc2c(Sc3c([N+](=O)[O-])ncn3C)nc(N)nc21` belongs 4.65%; to `CC1CCCC2(CC[N+](C)(CCC[N+](C)(C)C)CC2)C1` (configuration not stated), 17.8%.
As to `CN1CCN(CCCBr)CC1`, the hERG blockade is 25.3% (active).
For `O=C(O)C12CC3(C(=O)O)CC(C(=O)O)(CC(C(=O)O)(C1)C3=O)C2=O`, the hERG blockade was -1.77%.
Take `C[N+]1(Cc2ccc(Cl)c(Cl)c2)CCCC1c1ccc[n+](Cc2ccc(Cl)c(Cl)c2)c1` (configuration not stated): the hERG blockade is 16.1%.
To `CC12CCC3c4ccc(O)cc4CCC3C1CC(=NO)C2O` (configuration not stated) belongs -10.7%; to `CC1(C)C2CCC1(CC(=O)O)C(Cl)C2` (configuration not stated), -22.5% (active); to `Cc1ccc(C2(C)CCC(=NN=C3CCC(C)(c4ccc(C)c(C)c4)c4cc(C)c(C)cc43)c3cc(C)c(C)cc32)cc1C` (configuration not stated), 5.6%.
For the molecule `C[N+]1(C(CO)Cc2c[nH]c3ccccc23)Cc2ccccc2C1` (configuration not stated), the hERG blockade is 1.67%.
Regarding `O=C(O)c1nc2nc(Cl)c(Cl)nc2[nH]1`, the hERG blockade was 6.64%.
Take `NC(N)=NCC(N)C(=O)O` (configuration not stated): the hERG blockade is -1.09%.
The same measure for `CC12CCC(=O)C=C1CCC1C2CCC2(C)C(C(=O)Cn3cnc4c(=S)nc[nH]c43)CCC12` (configuration not stated): 12.1%; for `NC1(C(=O)O)CCCC1C(=O)O` (configuration not stated): -13.4%; for `CC(=N[O-])C(C)=N[O-].CC(=N[O-])C(C)=N[O-].CC(=N[O-])C(C)=N[O-].CC(=N[O-])C(C)=N[O-].[Cu].[Cu]`: 17.9%.
To `NS(=O)(=O)c1ccc(N=C2C(=O)Nc3ccccc32)cc1` belongs -20.3% (active); to `COC(=O)C1C(O)CCC2CN3CCc4c([nH]c5ccccc45)C3CC21` (configuration not stated), 42.5% (active).
In the case of `O=C(O)C1C2CCC(O2)C1C(=O)NCc1cccnc1` (configuration not stated), the hERG blockade is -25.3% (active).
`Clc1ccc2c(NCCNC3CCCCC3)ccnc2c1`: the hERG blockade is 63.2% (active).
The same measure for `CNC1NC(=O)c2ccccc2N1Cc1ccc(F)cc1` (configuration not stated): 9.53%.
With `CCN(CCO)CC1CCCC2CCCCC21` (configuration not stated), the hERG blockade was -6.41%.
In the case of `CC1=NCC[N+]1(CCc1ccccc1)Cc1ccccc1` (configuration not stated), the hERG blockade is 13.6%.
The same measure for `COc1ccc(C(=O)CCN(C)C)c2ccccc12`: 7.02%; for `O=C(O)C1C2CCC(O2)C1C(=O)Nc1cccc2cccnc12` (configuration not stated): -5.21%.
For `Cc1cccc(C(=O)O)c1CC1NCCC2c3ccccc3NC12` (configuration not stated), the hERG blockade was 32.1% (active).
For the molecule `O=C(O)CCC(C(=O)O)N1C(=O)C2C3CCC(C3)C2C1=O` (configuration not stated), the hERG blockade is 7.54%.
On to `CC(CO)(CO)N=Cc1cc(I)cc(I)c1O`, for which the hERG blockade was 5%.
For the molecule `Cc1ccc(S(=O)(=O)NC(C(=O)O)C(C)C)cc1` (configuration not stated), the hERG blockade was 0.497%.
With `CC(CCC(=O)O)C1CCC2C3CCC4CC(O)CCC4(C)C3CCC12C` (configuration not stated), the hERG blockade was 5.62%.
Take `N=C(N)c1ccc(-c2ccc(-c3ccc(C(=N)N)cc3)o2)cc1`: the hERG blockade was 38.8% (active).
The same measure for `CC(=O)Nc1ccccc1C=C1c2ccccc2-c2ccccc21`: -13.9%.
Regarding `Nc1nc(N)c(N=Nc2ccc(C(=O)O)c(O)c2)c(N)n1`, the hERG blockade is 12.4%.
Take `COC(=O)C1(C)CCC(c2ccc(C)cc2)=C(CC(=O)O)C1` (configuration not stated): the hERG blockade was -13.4%.
`O=C(O)CN(CCN(CC(=O)O)CC(=O)O)CC(=O)O.[Cu+2]`: the hERG blockade was 1.62%.
As for `CC1(C)N=C(N)N=C(N)N1CCCCc1ccccc1`, the hERG blockade was -14.1%.
For the molecule `N=C(N)SCc1ccc(Cl)cc1Cl` (tested in a mixture with another compound), the hERG blockade was 30.7% (active).
